Growth inhibition data for nine molecules are collected here from PubChem BioAssay (NCI).

Assay [1] in a line: NCI Yeast Anticancer Drug Screen. Data for the rad50 strain (AID 155).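 Note: 0% = growth of vehicle-only cultures of the same strain.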 Conditions: S. cerevisiae rad50 strain growth inhibition, active compounds read high. Summed up: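 DNA repair mutant yeast, compound exposure, growth read-out; inhibition is taken relative to vehicle.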
A short description of assay [2]: NCI Yeast Anticancer Drug Screen. Data for the mec2-1 strain (AID 157). To be noted: S. cerevisiae mec2-1 strain, active compounds read high. Summed up: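 Compounds were applied to mec2-1 yeast cells. Their growth was then compared with that of vehicle-treated cultures to give growth inhibition.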
Assay [3] can be described thus: NCI Yeast Anticancer Drug Screen. Data for the sgs1 mgt1 strain (AID 161).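 Note: 0% = growth of cultures given vehicle only.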 Conditions: S. cerevisiae sgs1 mgt1 strain, active compounds read high. An outline of the steps:
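This yeast growth screen uses a strain with defined DNA-repair lesions; compound-treated growth is compared with vehicle-treated growth.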

Assay [4] can be described thus: NCI Yeast Anticancer Drug Screen. Data for the cln2 rad14 strain (AID 165).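 Note: 0% = growth equal to vehicle treated cultures.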 To be noted: S. cerevisiae cln2 rad14 strain, active compounds read high. An outline of the steps:
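Strain: cln2 rad14 yeast, altered in cell cycle control and DNA damage repair. Read-out: growth inhibition vs vehicle.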

Assay [5] can be described thus: NCI Yeast Anticancer Drug Screen. Data for the bub3 strain (AID 167). To be noted: S. cerevisiae bub3 mutant strain, active compounds read high. Summed up: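 In this screen, a yeast mutant lacking normal mitotic checkpoint function is challenged with compound. Relative growth versus vehicle gives the inhibition value.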
A short description of assay [6]: NCI Yeast Anticancer Drug Screen. Data for the mlh1 rad18 strain (AID 175). To be noted: S. cerevisiae mlh1 rad18 strain growth inhibition, active compounds read high. Summed up:
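A repair-deficient yeast strain is exposed to test compound, and growth is scored relative to vehicle-treated controls.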

Where [7] appears, read: at 5.0 µM (retest, dose inferred, filed as 0.5).
Where [8] appears, read: at 50.0 µM (retest, dose inferred, filed as 5.0).

This is part of a sample that, as a whole, favours compounds with a hit. Of some 79,000 tested, about 15% had one in any assay. Unmarked numbers belong to inactive results. Calls of active or inactive are those of the source. Cut-off read from the data, not from the text of the source: active = growth inhibition above about 70%; inactive = the rest.

For the molecule `Cc1cccc(/C=N/NC(=S)Nc2ccc(Cl)cc2)n1`, the growth inhibition in assay [1] (setting [7]) is 6%; in assay [1] (setting [8]) it was 98% (active); in assay [1] (at 50.0 µM) it was 70% (active); in assay [2] (setting [7]), 0%; in assay [2] (setting [8]) it was 97% (active); in assay [2] (at 50.0 µM) it was 81.8% (active). The growth inhibition was -5% in assay [3] (setting [7]); 98% (active) in assay [3] (setting [8]); 87% (active) in assay [3] (at 50.0 µM); -25% in assay [4] (setting [7]); 96% (active) in assay [4] (setting [8]); 86.5% (active) in assay [4] (at 50.0 µM). The growth inhibition is -12% in assay [5] (setting [7]); 98% (active) in assay [5] (setting [8]); 87.2% (active) in assay [5] (at 50.0 µM); 35% in assay [6] (setting [7]); 98% (active) in assay [6] (setting [8]); 88.8% (active) in assay [6] (at 50.0 µM).
For `c1ccc2c(c1)ccc1ncccc12`, the growth inhibition was 8% in assay [1] (setting [7]); 70% (active) in assay [1] (setting [8]); 81.8% (active) in assay [1] (at 50.0 µM); 3% in assay [2] (setting [7]); 23% in assay [2] (setting [8]); 3.15% in assay [2] (at 50.0 µM). The growth inhibition is 0% in assay [3] (setting [7]); 38% in assay [3] (setting [8]); 47.6% in assay [3] (at 50.0 µM); 2% in assay [4] (setting [7]); 10% in assay [4] (setting [8]); -12.2% in assay [4] (at 50.0 µM). Besides, the growth inhibition in assay [5] (setting [7]) is 6%; in assay [5] (setting [8]) it was 62%; in assay [5] (at 50.0 µM) it was 46.9%; in assay [6] (setting [7]), 6%; in assay [6] (setting [8]) it was 43%; in assay [6] (at 50.0 µM) it was 64.8%.
With `Cc1ccc(S(=O)(=O)NNC2Oc3cc4c(cc3C(c3ccccc3O)C2C)OCO4)cc1` (configuration not stated), the growth inhibition in assay [1] (setting [7]) was -12%; in assay [1] (setting [8]) it was 98% (active); in assay [1] (at 50.0 µM) it was 97.4% (active); in assay [2] (setting [7]), -3%; in assay [2] (setting [8]), 98% (active); in assay [2] (at 50.0 µM) it was 95.7% (active). Further, the growth inhibition in assay [3] (setting [7]) was -2%; in assay [3] (setting [8]), 98% (active); in assay [3] (at 50.0 µM), 95.7% (active); in assay [4] (setting [7]), 19%; in assay [4] (setting [8]) it was 97% (active); in assay [4] (at 50.0 µM), 97% (active). Further, the growth inhibition was -11% in assay [5] (setting [7]); 98% (active) in assay [5] (setting [8]); 96.2% (active) in assay [5] (at 50.0 µM); 22% in assay [6] (setting [7]); 97% (active) in assay [6] (setting [8]); 96.2% (active) in assay [6] (at 50.0 µM).
Regarding `CCCCC(O)CCCC`, the growth inhibition is 13% in assay [1] (setting [7]); 17% in assay [1] (setting [8]); 4.55% in assay [1] (at 50.0 µM); 14% in assay [2] (setting [7]); 18% in assay [2] (setting [8]); 8.65% in assay [2] (at 50.0 µM). For the same molecule, the growth inhibition in assay [3] (setting [7]) is -5%; in assay [3] (setting [8]), 9%; in assay [3] (at 50.0 µM), 15.8%; in assay [4] (setting [7]), 3%; in assay [4] (setting [8]), 13%; in assay [4] (at 50.0 µM), 22.2%. For the same molecule, the growth inhibition in assay [5] (setting [7]) is 43%; in assay [5] (setting [8]) it was 91% (active); in assay [5] (at 50.0 µM), 64.2%; in assay [6] (setting [7]), 31%; in assay [6] (setting [8]) it was 25%; in assay [6] (at 50.0 µM), -7.1%.
`C=C1CC(Cn2cc(C)c(=O)[nH]c2=O)(c2ccc(Cl)cc2)OC1=O` (configuration not stated): the growth inhibition in assay [1] (setting [7]) was -7%; in assay [1] (setting [8]) it was 82% (active); in assay [1] (at 50.0 µM), 69.8%; in assay [2] (setting [7]), -11%; in assay [2] (setting [8]), 94% (active); in assay [2] (at 50.0 µM), 73.1% (active). In addition, the growth inhibition in assay [3] (setting [7]) was -27%; in assay [3] (setting [8]), 85% (active); in assay [3] (at 50.0 µM), 74.2% (active); in assay [4] (setting [7]) it was 13%; in assay [4] (setting [8]) it was 43%; in assay [4] (at 50.0 µM) it was 65%. For the same molecule, the growth inhibition in assay [5] (setting [7]) was 8%; in assay [5] (setting [8]), 89% (active); in assay [5] (at 50.0 µM) it was 78.3% (active); in assay [6] (setting [7]) it was 7%; in assay [6] (setting [8]) it was 91% (active); in assay [6] (at 50.0 µM), 85.3% (active).
In the case of `CC(=O)c1ccc2sc3ccccc3c2c1`, the growth inhibition in assay [1] (setting [7]) was -92%; in assay [1] (setting [8]), 96% (active); in assay [1] (at 50.0 µM), 96% (active); in assay [2] (setting [7]), -45%; in assay [2] (setting [8]), 72% (active); in assay [2] (at 50.0 µM), 57.6%. The growth inhibition in assay [3] (setting [7]) was -59%; in assay [3] (setting [8]) it was 88% (active); in assay [3] (at 50.0 µM) it was 70.2% (active); in assay [4] (setting [7]), -52%; in assay [4] (setting [8]) it was 86% (active); in assay [4] (at 50.0 µM) it was 33.4%. In addition, the growth inhibition in assay [5] (setting [7]) is -51%; in assay [5] (setting [8]) it was 85% (active); in assay [5] (at 50.0 µM), 88% (active); in assay [6] (setting [7]) it was -120%; in assay [6] (setting [8]), 92% (active); in assay [6] (at 50.0 µM) it was 88.3% (active).
Consider `Oc1ccc(-c2nnc(-c3ccc(Cl)cc3Cl)o2)cc1`, for which the growth inhibition was 6% in assay [1] (setting [7]); 80% (active) in assay [1] (setting [8]); 54.6% in assay [1] (at 50.0 µM); 2% in assay [2] (setting [7]); 82% (active) in assay [2] (setting [8]); 50.8% in assay [2] (at 50.0 µM). The growth inhibition is 0% in assay [3] (setting [7]); 85% (active) in assay [3] (setting [8]); 54.2% in assay [3] (at 50.0 µM); 2% in assay [4] (setting [7]); 86% (active) in assay [4] (setting [8]); 74.4% (active) in assay [4] (at 50.0 µM). Also, the growth inhibition in assay [5] (setting [7]) was 17%; in assay [5] (setting [8]) it was 91% (active); in assay [5] (at 50.0 µM), 47.5%; in assay [6] (setting [7]), -2%; in assay [6] (setting [8]), 76% (active); in assay [6] (at 50.0 µM), 51.8%.
For `COc1ccc2cc3c4cc(OC)c(OC)cc4ccn3c2c1`, the growth inhibition in assay [1] (setting [7]) was 3%; in assay [1] (setting [8]) it was 65%; in assay [1] (at 50.0 µM), 33.1%; in assay [2] (setting [7]) it was -1%; in assay [2] (setting [8]), 58%; in assay [2] (at 50.0 µM), 15.3%. In addition, the growth inhibition in assay [3] (setting [7]) was 16%; in assay [3] (setting [8]), 81% (active); in assay [3] (at 50.0 µM) it was 62.4%; in assay [4] (setting [7]), 5%; in assay [4] (setting [8]) it was 71% (active); in assay [4] (at 50.0 µM), 80% (active). For the same molecule, the growth inhibition in assay [5] (setting [7]) is -1%; in assay [5] (setting [8]), 84% (active); in assay [5] (at 50.0 µM), 24.2%; in assay [6] (setting [7]), 12%; in assay [6] (setting [8]), 88% (active); in assay [6] (at 50.0 µM) it was 91.5% (active).
For `C/C=C1/C=CC2c3[nH]c4ccccc4c3CCN2C1` (configuration not stated), the growth inhibition was -152% in assay [1] (setting [7]); -150% in assay [1] (setting [8]); 5.35% in assay [1] (at 50.0 µM); -51% in assay [2] (setting [7]); -57% in assay [2] (setting [8]); -0.8% in assay [2] (at 50.0 µM). The growth inhibition is -62% in assay [3] (setting [7]); -67% in assay [3] (setting [8]); 2.95% in assay [3] (at 50.0 µM); -62% in assay [4] (setting [7]); -72% in assay [4] (setting [8]); 38% in assay [4] (at 50.0 µM). Also, the growth inhibition in assay [5] (setting [7]) was -73%; in assay [5] (setting [8]), -81%; in assay [5] (at 50.0 µM) it was -13.4%; in assay [6] (setting [7]) it was -137%; in assay [6] (setting [8]), -107%; in assay [6] (at 50.0 µM), 13%.
